# The panel holds about 83,000 compounds, 20% with a hit somewhere; the sample as a whole holds those more often.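 The test compound was applied at a single concentration to cells in 96-well plates for 48 hours, and percent growth was recorded.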 Calls of active or inactive are those of the source. Rule for the calls: active = growth percent below 10; inactive = the rest.
# Test system: SK-MEL-2 melanoma
# Assay: NCI-60 one-dose screen, 48 h (100 = growth as untreated, 0 = no growth, -100 = all killed)
# Details: 10 µM unless noted
row,SMILES,growth
1,N#C/C(=C1C=C/C(=N/O)C(Cl)=C/1)c1ccc(Cl)cc1,95.1% (inactive)
2,Cn1ncc2c(Sc3ccc(Cl)cc3)ncnc21,-13.3% (active)
3,O=C1C(Cl)=C(Nc2ccccn2)C(=O)c2ccccc21,88.2% (inactive)
4,CCCCCCCCCCCCCCCCNC(=O)OC(C)C,58.7% (inactive)
5,Cc1ccc2nc(Cl)cc(=O)n2c1,107% (inactive)
6,COc1cc(C2CC(c3ccc4c(c3)OCO4)=NN2C(C)=O)cc(OC)c1OC (stereo not drawn),28.5% (inactive)
7,COc1ccc2c(c1)C(c1cc(OC)c3c(c1)OCO3)C1=C(COC1=O)N2 (stereo not drawn),33.2% (inactive)
8,C=C1CCC2C3(C)COC(c4ccccc4)OC3CCC2(C)C1/C=C/C1=CCOC1=O (stereo not drawn),51.3% (inactive)
9,CC(=O)Nc1ccc(S(=O)(=O)n2ccc(-c3ccc4c(c3)CCC(C)(C)O4)n2)cc1,53.5% (inactive)
10,CC(C)(C)OC(=O)NCCc1ccc(N=C=S)cc1,53.8% (inactive)
11,COc1cc(C2CC(c3ccc4c(c3)OCO4)=NN2C=O)cc(OC)c1OC (stereo not drawn),31.3% (inactive)
12,O=C1CCCCC1(c1ccccc1)c1ccccc1,100% (inactive)
13,Nc1nc(=O)c2ccccc2s1,104% (inactive)
14,CN1C=CN(Cc2ccc(-c3ccccn3)nc2)[CH-]1.CN1C=CN(Cc2ccc(-c3ccccn3)nc2)[CH-]1.[Au+3],46.5% (inactive)
15,C=C[C@@H]1C[C@H](O)Cc2cc(F)ccc2N1,123% (inactive)
16,CN(C)c1ncnc2c1ccn2C1OC(CO)C(O)C1O (stereo not drawn),54.9% (inactive)
17,C=C(C)[C@@H]1C[C@H](O)Cc2cc(F)ccc2N1,76.8% (inactive)
18,CCOC(=O)C1CCNC(=O)C1=O (stereo not drawn),107% (inactive)
19,COc1ccc(CNCCCN2C(=O)c3ccc4c5c(ccc(c35)C2=O)C(=O)N(CCCNCCCCNCCCN)C4=O)c(OC)c1OC,-36.5% (active)
20,Cc1ccc(S(=O)(=O)C2=C3C(=C(c4ccccc4)c4ccccc43)CN(S(=O)(=O)c3ccc(C)cc3)C2)cc1,36.8% (inactive)

# Test system: EKVX NSCLC
# Assay: as above
# Details: 10 µM unless noted
row,SMILES,growth
1,CC(C)(C)OC(=O)NC(CSCc1ccccc1)C(=O)ON1C(=O)CCC1=O (stereo not drawn),113% (inactive)
2,Nc1cccc(Cl)c1N,92% (inactive)
3,C/C(=C\c1ccc(OCC(=O)O)c(Cl)c1Cl)[N+](=O)[O-],102% (inactive)
4,CCOC(=O)C1=C(C)NC(C)=C(C(=O)OCC)C1(C)C,108% (inactive)
5,N#C/C(=C1C=C/C(=N/O)C(Cl)=C/1)c1ccc(Cl)cc1,93.6% (inactive)
6,CCC(C)/C(=C\C#N)NCCCN/C(=C/C#N)C(C)CC (stereo not drawn),101% (inactive)
7,Cn1ncc2c(Sc3ccc(Cl)cc3)ncnc21,90.2% (inactive)
8,CC1(c2ccc(Cl)cc2)OC(=O)CC(=O)O1,98.4% (inactive)
9,O=C1C(Cl)=C(Nc2ccccn2)C(=O)c2ccccc21,98.1% (inactive)
10,CCCCCCCCCCCCCCCCNC(=O)OC(C)C,22.8% (inactive)
11,Cc1ccc2nc(Cl)cc(=O)n2c1,114% (inactive)
12,CC1CCC(C)N(C)C1 (stereo not drawn),112% (inactive)
13,COc1cc(C2CC(c3ccc4c(c3)OCO4)=NN2C(C)=O)cc(OC)c1OC (stereo not drawn),38.7% (inactive)
14,O=C(c1ccccc1)C1OC1c1ccc([N+](=O)[O-])cc1 (stereo not drawn),89.2% (inactive)
15,COc1ccc2c(c1)C(c1cc(OC)c3c(c1)OCO3)C1=C(COC1=O)N2 (stereo not drawn),41.1% (inactive)
16,CC(=O)Nc1scc[n+]1Cc1ccccc1,103% (inactive)
17,C=C1CCC2C3(C)COC(c4ccccc4)OC3CCC2(C)C1/C=C/C1=CCOC1=O (stereo not drawn),96.1% (inactive)
18,CCN(CC)CCOc1ccc(Cl)c(C)c1,111% (inactive)
19,O=C(Oc1ccccc1[N+](=O)[O-])C1CCCN1C(=O)OCc1ccccc1 (stereo not drawn),96.7% (inactive)
20,CC(C)(C)OC(=O)NCCc1ccc(N=C=S)cc1,89.7% (inactive)
21,COc1cc(C2CC(c3ccc4c(c3)OCO4)=NN2C=O)cc(OC)c1OC (stereo not drawn),37.9% (inactive)
22,O=C1CCCCC1(c1ccccc1)c1ccccc1,91.2% (inactive)
23,Nc1nc(=O)c2ccccc2s1,111% (inactive)
24,COC(OC)c1ccccc1,103% (inactive)
25,C=C[C@@H]1C[C@H](O)Cc2cc(F)ccc2N1,89.3% (inactive)
26,CN(C)c1ncnc2c1ccn2C1OC(CO)C(O)C1O (stereo not drawn),60.5% (inactive)
27,NC1=NN(O)C2=CC([N+](=O)[O-])C=CC2=N1 (stereo not drawn),99.5% (inactive)
28,O=C([O][Sn]([O]C(=O)c1ccccn1)([c]1ccccc1)[c]1ccccc1)c1ccccn1,92.2% (inactive)
